Source: PubChem BioAssay (National Center for Advancing Translational Sciences (NCATS))
Most compounds without a hit are left out; they make up all but 1.3% or so of the library.
SARS PLpro yeast – qHTS of Yeast-based Assay for SARS-CoV PLP. S. cerevisiae expressing SARS-CoV PLpro, growth rescue. Potency, µM (doses to about 32.9 µM), actives largely listed as activators. 330,000 compounds, 0.19% hits; calls by dose curve; further: nearly all actives have a fitted effect of over 55% in size
AmpC inh detg – qHTS Inhibitors of AmpC Beta-Lactamase (assay with detergent) | P00811 | 370,000 compounds, 0.041% hits | AmpC hydrolysis of nitrocefin, absorbance 480 nm, 0.01% Triton | Potency, µM (series often up to 114 µM), most hits filed as inhibitors; further: nearly all actives have a fitted effect of over 25% in size
Target sequence (P00811 whole entry, looked up): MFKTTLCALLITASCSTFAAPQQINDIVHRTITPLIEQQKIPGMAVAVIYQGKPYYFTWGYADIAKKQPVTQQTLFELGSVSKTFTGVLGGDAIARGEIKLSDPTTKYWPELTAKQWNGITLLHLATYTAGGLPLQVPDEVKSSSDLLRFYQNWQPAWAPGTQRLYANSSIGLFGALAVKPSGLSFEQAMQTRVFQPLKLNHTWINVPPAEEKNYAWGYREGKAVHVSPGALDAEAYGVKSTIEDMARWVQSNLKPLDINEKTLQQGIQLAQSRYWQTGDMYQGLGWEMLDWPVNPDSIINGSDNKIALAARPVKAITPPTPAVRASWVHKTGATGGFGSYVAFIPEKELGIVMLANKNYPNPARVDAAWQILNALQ
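20 mM phosphate pH 7.0 + 0.01% (detergent screen) or 0.0001% Triton X-100; 5.3 nM AmpC reagent; cpd preinc 15 min RT; nitrocefin (800 uM stock) to start; A480 q20 s × 4 min; Activity was normalised to no-enzyme and no-compound control wells.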
VACV Venus inh – qHTS for Stage-Specific Inhibitors of Vaccinia Orthopoxvirus: Venus Reporter Primary qHTS. Potency, µM (titrated, usually from 36.5 µM), usual class: inhibitors. 330,000 compounds, 0.46% hits. AID 720580, 2013. Vaccinia virus Venus reporter expression, fluorescence; calls by dose curve; tested in A549 cells; further: nearly all actives have a fitted effect of over 30% in size
AmpC no deterg – qHTS Inhibitors of AmpC Beta-Lactamase (assay without detergent) | AmpC nitrocefin hydrolysis, absorbance 480 nm, 0.0001% Triton | Potency, µM (top dose mostly 57.1 µM), hits mostly inhibitors | 330,000 compounds, 0.52% hits | AID 485341, 2010; further: nearly all actives have a fitted effect of over 20% in size
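20 mM phosphate pH 7.0 + 0.01% (detergent screen) or 0.0001% Triton X-100; 5.3 nM AmpC reagent; cpd preinc 15 min RT; nitrocefin (800 uM stock) to start; A480 q20 s × 4 min; Activity was normalised to no-enzyme and no-compound control wells.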
AMA1 RON2 block – qHTS for Inhibitors of AMA1-RON; Towards Development of Antimalarial Drug Lead: Primary Screen. Plasmodium falciparum AMA1 (3D7) - RON2 peptide interaction. Potency, µM (titrated, usually from 58.2 µM), actives largely listed as inhibitors. 360,000 compounds, 0.2% hits. AlphaScreen AMA1-biotinylated RON2 peptide binding; further: nearly all actives have a fitted effect of over 45% in size
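AMA1 (3D7) with his tag at 25 nM final met compounds first, then biotinylated RON2 peptide at 25 nM; detection used donor plus acceptor beads, 10 µg/mL apiece, read by AlphaScreen after 30 min at room temperature.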
Vaccinia mCherry – qHTS for Stage-Specific Inhibitors of Vaccinia Orthopoxvirus: mCherry Reporter Primary qHTS; 310,000 compounds, 0.63% hits; AID 720579, 2013; Potency, µM (doses to about 36.5 µM), hits mostly inhibitors; Vaccinia virus mCherry reporter infection, fluorescence; calls by dose curve; tested in A549 cells; further: nearly all actives have a fitted effect of over 35% in size
Hits are given with their value; [ ] = dose if it differs, or a comment. Unless noted, the call rests on the fitted dose curve; in most records, active means well fitted curve in the direction sought with a large enough effect; inconclusive means small, poorly fitted or top-dose-only effect, or another doubt; inactive means no such curve, though single readings can be large; an effect the other way counts as inactive or inconclusive.

Screening COc1ccccc1NC1=C(Cl)C(=O)N(C2CCCCC2)C1=O returned SARS PLpro yeast inactive, AmpC inh detg inactive, VACV Venus inh inactive, AmpC no deterg 14µM, AMA1 RON2 block inconclusive and Vaccinia mCherry inactive.
`Cn1ccnc1C1CCCCN1C(=O)CN1Cc2ccccc2OC(c2ccccc2F)C1` (stereo not given) gave VACV Venus inh inactive and Vaccinia mCherry inactive.
`c1ccc(-c2c(-c3ccccc3)n(Cc3ccco3)c3ncnc(NCCCn4ccnc4)c23)cc1` gave SARS PLpro yeast inactive, AmpC inh detg inactive, VACV Venus inh 13µM, AmpC no deterg inactive, AMA1 RON2 block inconclusive and Vaccinia mCherry inconclusive.
`CCCS(=O)(=O)c1ncc(Cl)c(C(=O)Nc2sc3c(c2C(=O)NCC)CCCC3)n1` gave VACV Venus inh inactive and Vaccinia mCherry inactive.
Cc1ccc(C)c(OCC(=O)N(Cc2ccccc2)c2c(N)n(Cc3ccccc3)c(=O)[nH]c2=O)c1 was read as VACV Venus inh inconclusive, AMA1 RON2 block inactive[11.6 µM] and Vaccinia mCherry 28µM.
Screening Cc1cccc(OCc2nc(C#N)c(NCCN(C)C)o2)c1 returned SARS PLpro yeast inactive, AmpC inh detg inactive, VACV Venus inh inactive, AmpC no deterg 2.2µM, AMA1 RON2 block inactive and Vaccinia mCherry inactive.
CCN1C(=NCc2cccc(C(F)(F)F)c2)N[C@@H](c2cccc(C(F)(F)F)c2)C(C(=O)OC)=C1C was read as VACV Venus inh inconclusive and Vaccinia mCherry inactive.
Screening CCN1CCN(C(=O)c2cnn(-c3ncc4c(n3)-c3ccccc3CCC4)c2COC)CC1 returned VACV Venus inh inactive and Vaccinia mCherry inactive.
For CCCCCCC(=O)Nc1nc(C)c(-c2csc(Nc3ccc(Cl)cc3)n2)s1 the results were SARS PLpro yeast inactive, AmpC inh detg inactive, VACV Venus inh inconclusive, AmpC no deterg inactive, AMA1 RON2 block inactive and Vaccinia mCherry 5.01µM.
`CC(=O)c1ccc(F)c(-c2cc(C)cc3c2OC(CNC(=O)C[C@@H]2C[C@@H](C)NC(=S)N2)C3)c1` (stereo not given in full) gave VACV Venus inh inactive and Vaccinia mCherry inactive.
`CSc1nnc(-c2cccs2)n1-c1ccccc1` gave SARS PLpro yeast inactive, AmpC inh detg inactive, VACV Venus inh inactive, AmpC no deterg inactive, AMA1 RON2 block inactive and Vaccinia mCherry inactive.
For CC(C)NC(=O)[C@@H]1C[C@@H](Sc2ccccn2)CN1C1CCN(C)CC1 the results were VACV Venus inh inactive and Vaccinia mCherry inactive.
Screening CCc1ccc(N(C(C)=O)C2C=CS(=O)(=O)C2)cc1 (stereo not given) returned SARS PLpro yeast inactive, AmpC inh detg inactive, AmpC no deterg 0.16µM and AMA1 RON2 block inactive.
`O=C(Cn1cnc2cc([N+](=O)[O-])ccc2c1=O)Nc1ccc(N2CCOCC2)cc1` gave SARS PLpro yeast inactive, AmpC inh detg inactive, VACV Venus inh inactive, AmpC no deterg inactive, AMA1 RON2 block inactive and Vaccinia mCherry inconclusive.
For CC(C)C(=O)N1N=C(c2ccc(NS(C)(=O)=O)cc2)CC1c1cccs1 (stereo not given) the results were SARS PLpro yeast inactive, AmpC inh detg inactive, VACV Venus inh inactive, AmpC no deterg inactive, AMA1 RON2 block inactive and Vaccinia mCherry inactive.
For COc1ccc(NC(=O)Cn2nc(Cc3cccnc3)c3ccccc3c2=O)cc1OC the results were SARS PLpro yeast inactive, AmpC inh detg inconclusive, VACV Venus inh inactive, AmpC no deterg 2.8µM, AMA1 RON2 block inactive and Vaccinia mCherry inactive.
`COC1=C(OC)C(=O)C(Sc2ccc3ccccc3c2)=CC1=O` gave VACV Venus inh inactive, AMA1 RON2 block 12.6µM and Vaccinia mCherry inactive.
Screening Cc1cc2c(c(-c3cnccn3)c1)OC(CNC(=O)c1cc(Cl)ccc1F)C2 (stereo not given) returned VACV Venus inh inactive and Vaccinia mCherry inactive.
For Cc1nc(NCc2c(F)cccc2F)sc1-c1ccn(CCN2CCOCC2)n1 the results were VACV Venus inh inactive and Vaccinia mCherry inactive.
Screening Cc1cccc(NS(=O)(=O)c2cc(C(=O)OCC(=O)Nc3cc(C)on3)ccc2C)c1 returned SARS PLpro yeast inactive, AmpC inh detg inactive, AmpC no deterg inactive and AMA1 RON2 block inactive.
For NC(=O)C1CCN(C(=O)CC2(CC(=O)O)CCCC2)CC1 the results were SARS PLpro yeast inactive, AmpC inh detg inconclusive, VACV Venus inh inactive, AmpC no deterg inactive, AMA1 RON2 block inactive and Vaccinia mCherry inactive.
`COc1ccc(/C(C)=N/N=C(N)N)c(O)c1` gave SARS PLpro yeast inactive, AmpC inh detg inactive, VACV Venus inh inactive, AmpC no deterg inactive, AMA1 RON2 block inactive and Vaccinia mCherry inactive.
`CC(C)=CC(=O)Nc1ccccc1C(N)=O` gave SARS PLpro yeast inactive, AmpC inh detg inactive, VACV Venus inh inactive, AmpC no deterg inactive, AMA1 RON2 block 6.7µM and Vaccinia mCherry inactive.
COc1ccc(S(=O)(=O)N(C)CC(=O)Nc2ccc3c(c2)OCO3)cc1 was read as SARS PLpro yeast inactive, AmpC inh detg inactive, VACV Venus inh inactive, AmpC no deterg inactive, AMA1 RON2 block inactive and Vaccinia mCherry inactive.
For COc1cc(/C=N/NC(=O)CCn2cnc(-c3ccccc3)c2-c2ccccc2)ccc1O the results were SARS PLpro yeast inactive, AmpC inh detg inactive, VACV Venus inh inconclusive, AmpC no deterg inactive, AMA1 RON2 block inconclusive and Vaccinia mCherry 8.9µM.
`O=C(CSc1n[nH]c(-c2ccccn2)n1)Nc1ccccc1F` gave SARS PLpro yeast inactive, AmpC inh detg inactive, VACV Venus inh inconclusive, AmpC no deterg inactive, AMA1 RON2 block inconclusive and Vaccinia mCherry 28µM.
For COc1ccc(NC(=O)CSc2nc3c(c(=O)n2-c2ccccc2OC)SCC3)cc1 the results were SARS PLpro yeast inactive, AmpC inh detg inactive, VACV Venus inh inactive, AmpC no deterg 35.5µM, AMA1 RON2 block inactive and Vaccinia mCherry inactive.
For C=CCC[C@@H](Cc1ccc(F)cc1)C(=O)OC[C@@H](Cc1c[nH]c2ccccc12)NC(=O)[C@H](CC=C)CC(=O)N(CCO)Cc1ccccc1 the results were SARS PLpro yeast inactive, VACV Venus inh 14µM, AmpC no deterg inactive, AMA1 RON2 block inactive and Vaccinia mCherry inconclusive.
Fc1cccc(/C=N/Nc2cc(N3CCOCC3)ncn2)c1 was read as SARS PLpro yeast 2.8µM, AmpC inh detg inactive, VACV Venus inh inactive, AmpC no deterg inactive, AMA1 RON2 block inactive and Vaccinia mCherry inactive.
COc1ccc(S(=O)(=O)N(C)CC(=O)Nc2c(F)cccc2F)cc1 was read as SARS PLpro yeast inactive, AmpC inh detg inactive, VACV Venus inh inactive, AmpC no deterg 0.141µM, AMA1 RON2 block inactive and Vaccinia mCherry inactive.
COC(=O)[C@@H]1CCCN1Cc1ccc2c(c1)CN(Cc1cccn1-c1ccc(Cl)cn1)CCO2 was read as VACV Venus inh inactive and Vaccinia mCherry inactive.
